Results from PubChem BioAssay (NCATS).
Results filed as inconclusive are left out. The source made the active and inactive calls. Unless noted, calls follow the shape of the dose curve; as a rule, active = well fitted curve in the direction sought with a large enough effect; inconclusive = small, poorly fitted or top-dose-only effect, or another doubt; inactive = no such curve, though single readings can be large; an effect the other way counts as inactive or inconclusive. Numbered stars: 1 amine (or outer) side, 2 acyl side, 3 side chain; on linkers, the order of the positions; unused ones are H or OH. Bridge positions count the residues as written; N and C are the ends. Square brackets hold non-standard residues; d marks the D form. Peptide text beside a SMILES is read from it. I, II: the chains in the order shown. Actinocin(9to1) = Cc1c2oc3c(C)ccc(C(=O)[*:1])c3nc-2c(C(=O)[*:2])c(N)c1=O; NMeV = CN[C@H](C(=O)O)C(C)C; Sar = CNCC(=O)O

target: Pyruvate kinase PKM (Homo sapiens) (UniProt P14618); experiment: qHTS Assay for Activators of Human Muscle Pyruvate Kinase (AID 954; active = well fitted curve in the direction sought with a large enough effect, not every such curve was filed as active;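 also: 0% = uninhibited enzyme and -100% = no enzyme or full thiadiazolimine inhibition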); details: purified human muscle pyruvate kinase, luciferase-coupled luminescence, 1 h; series mostly up to 57.5 µM; activity change, negative = inhibition: at the top concentration
Sequence (P14618 whole entry, looked up): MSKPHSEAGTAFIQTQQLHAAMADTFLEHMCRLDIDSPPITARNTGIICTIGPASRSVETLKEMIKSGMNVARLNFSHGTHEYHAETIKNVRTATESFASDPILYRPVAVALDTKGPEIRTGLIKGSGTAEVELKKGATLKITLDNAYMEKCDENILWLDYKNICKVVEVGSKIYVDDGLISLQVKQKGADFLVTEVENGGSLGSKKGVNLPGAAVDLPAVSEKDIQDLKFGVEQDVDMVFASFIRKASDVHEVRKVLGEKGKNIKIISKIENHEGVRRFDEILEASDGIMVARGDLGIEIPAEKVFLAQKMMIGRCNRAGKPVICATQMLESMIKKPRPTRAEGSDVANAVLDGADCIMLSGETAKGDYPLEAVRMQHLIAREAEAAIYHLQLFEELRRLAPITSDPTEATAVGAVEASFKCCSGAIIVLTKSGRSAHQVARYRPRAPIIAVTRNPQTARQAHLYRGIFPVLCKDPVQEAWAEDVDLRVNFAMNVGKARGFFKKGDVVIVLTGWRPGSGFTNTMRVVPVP
Method in brief: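 Luminescence from a luciferase ATP-detection/stop reagent reported PKM2 activity. Reactions contained 0.1 nM purified human enzyme, 0.5 mM PEP, 0.1 mM ADP and 7 mM MgCl2 at pH 7.2, run 1 h at RT.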

Row | SMILES | activity change, negative = inhibition
1 | N[C@@H](Cc1cnc[nH]1)C(=O)O | -3.64% (inactive)
2 | COc1cc(NS(C)(=O)=O)ccc1Nc1c2ccccc2nc2ccccc12 | -23.8% (inactive)
3 | CC(C)COC(=O)OCN1C(=O)CN(CCN2CC(=O)N(COC(=O)OCC(C)C)C(=O)C2)CC1=O | -21% (inactive)
4 | Nc1cc(Cl)c(NC2=NCCN2)c(Cl)c1 | -20.4% (inactive)
5 | O=C1CCC(c2ccc(-n3ccnc3)cc2)=NN1 | -12.4% (inactive)
6 | C[C@@H]1C(=O)NC2=Nc3cccc(Cl)c3CN21 | -14.3% (inactive)
7 | CN1[C@@H]2CC[C@H]1CC(OC(=O)c1c[nH]c3ccccc13)C2 (stereo partly drawn) | -28.4% (inactive)
8 | Oc1cc(O)c2c(c1)O[C@H](c1ccc(O)c(O)c1)[C@H](O)C2 | -23.2% (inactive)
9 | CN1CCC[C@@H]1c1cccnc1 | -6.65% (inactive)
10 | CCCC1O[C@@H]2C[C@H]3[C@@H]4CCC5=CC(=O)C=C[C@]5(C)[C@H]4[C@@H](O)C[C@]3(C)[C@]2(C(=O)CO)O1 (stereo partly drawn) | -2.26% (inactive)
11 | CNCCC=C1c2ccccc2CCc2ccccc21 | -23.8% (inactive)
12 | C[C@]12CC[C@@H]3c4ccc(O)cc4CC[C@H]3[C@@H]1CC[C@@H]2O | 5.31% (inactive)

tested on: not listed separately; experiment: MultiTox-Fluor Cytotoxicity Assay - LYMP1-002 - Live Cells (AID 955); details: LYMP1-002 lymphoblastoid live-cell protease fluorescence viability; series mostly up to 46.1 µM; viability change, negative = cytotoxic: at the top concentration;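 also: cells exposed to compound for 16 hours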; also: potency is read from the fitted curve at half-maximal effect; as to viability change, negative = cytotoxic: % is scaled to controls: 0 for no effect and ±100 for the full control effect
Method in brief: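 Human lymphoblastoid LYMP1-002 cells, 2500/well, treated 16 h at 37 C in complete medium. Live-cell protease activity via GF-AFC fluorescence (Ex/Em 405/510) after 60 min reagent incubation; AC50 from Hill fits.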

Row | SMILES | Potency | viability change, negative = cytotoxic
13 | COc1cccc2c1C(=O)c1c(O)c3c(c(O)c1C2=O)C[C@@](O)(C(C)=O)C[C@@H]3O[C@H]1C[C@H](N)[C@H](O)[C@H](C)O1 | 3980 nM (active) | –
14 | CC(=O)O[C@]1(C(C)=O)CC[C@H]2[C@@H]3C[C@H](C)C4=CC(=O)CC[C@]4(C)[C@H]3CC[C@@]21C | – | -5.47% (inactive)
15 | O=C(O)CCCCC(=O)O | – | 3.99% (inactive)
16 | CC(O)C(=O)O (stereo not drawn) | – | 1.09% (inactive)
17 | COc1cccc2c1C(=O)c1c(O)c3c(c(O)c1C2=O)C[C@@](O)(C(=O)CO)C[C@@H]3O[C@H]1C[C@H](N)[C@H](O)[C@H](C)O1 | 5010 nM (active) | –
18 | C[C@]12CC[C@@H]3c4ccc(O)cc4CC[C@H]3[C@@H]1CC[C@@H]2O | – | -1.7% (inactive)

tested on: not listed separately; experiment: MultiTox-Fluor Cytotoxicity Assay - LYMP1-002 - Dead Cells (AID 960); details: LYMP1-002 lymphoblastoid cells, dead-cell protease fluorescence; series mostly up to 46.1 µM; cytotoxicity (dead cells): at the top concentration; also: nearly all actives have a fitted effect of over 60% in size; also: potency is read from the fitted curve at half-maximal effect;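 as to cytotoxicity (dead cells): cells exposed to compound for 16 h at 37 °C; 0% = DMSO and 100% = tetraoctylammonium bromide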
Method in brief: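 Human lymphoblastoid LYMP1-002 cells, 2500/well, treated 16 h at 37 C; dead-cell protease cleavage of bis-AAF-R110 read by fluorescence (485/520); normalized to DMSO and 15 uM tetraoctylammonium bromide; AC50 from Hill fit.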

Row | SMILES | Potency | cytotoxicity (dead cells)
19 | COc1cccc2c1C(=O)c1c(O)c3c(c(O)c1C2=O)C[C@@](O)(C(C)=O)C[C@@H]3O[C@H]1C[C@H](N)[C@H](O)[C@H](C)O1 | 12600 nM (active) | –
20 | CC(=O)O[C@]1(C(C)=O)CC[C@H]2[C@@H]3C[C@H](C)C4=CC(=O)CC[C@]4(C)[C@H]3CC[C@@]21C | – | 2.91% (inactive)
21 | O=C(O)CCCCC(=O)O | – | -0.343% (inactive)
22 | Cc1c2oc3c(C)ccc(C(=O)N[C@@H]4C(=O)N[C@H](C(C)C)C(=O)N5CCC[C@H]5C(=O)N(C)CC(=O)N(C)[C@@H](C(C)C)C(=O)O[C@@H]4C)c3nc-2c(C(=O)N[C@@H]2C(=O)N[C@H](C(C)C)C(=O)N3CCC[C@H]3C(=O)N(C)CC(=O)N(C)[C@@H](C(C)C)C(=O)O[C@@H]2C)c(N)c1=O (I: T[dV]P[Sar][NMeV] / II: T[dV]P[Sar][NMeV]; ester I:1-I:C, II:1-II:C; linker I:N-II:N via Actinocin(9to1)) | 25.1 nM (active) | –
23 | CC(O)C(=O)O (stereo not drawn) | – | 11.1% (inactive)
24 | COc1cccc2c1C(=O)c1c(O)c3c(c(O)c1C2=O)C[C@@](O)(C(=O)CO)C[C@@H]3O[C@H]1C[C@H](N)[C@H](O)[C@H](C)O1 | 3160 nM (active) | –

tested on: not listed separately; experiment: MultiTox-Fluor Cytotoxicity Assay - LYMP1-003 - Dead Cells (AID 961); details: LYMP1-003 lymphoblastoid cells, dead-cell protease fluorescence; series mostly up to 92.2 µM; cytotoxicity (dead cells): at the top concentration;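 also: cells exposed to compound for 16 h at 37 °C; nearly all actives have a fitted effect of over 70% in size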; also: potency is read from the fitted curve at half-maximal effect;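 as to cytotoxicity (dead cells): 0% = DMSO and 100% = tetraoctylammonium bromide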
Method in brief: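 Human lymphoblastoid LYMP1-003 cells (2500/well) were treated with compounds for 16 hr at 37 C in complete medium. Dead-cell protease release was read by bis-AAF-R110 fluorescence (Ex/Em 485/520). AC50 came from Hill fits, normalized to DMSO and 15 uM tetraoctylammonium bromide.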

Row | SMILES | Potency | cytotoxicity (dead cells)
25 | COc1cccc2c1C(=O)c1c(O)c3c(c(O)c1C2=O)C[C@@](O)(C(C)=O)C[C@@H]3O[C@H]1C[C@H](N)[C@H](O)[C@H](C)O1 | 1000 nM (active) | –
26 | CC(=O)O[C@]1(C(C)=O)CC[C@H]2[C@@H]3C[C@H](C)C4=CC(=O)CC[C@]4(C)[C@H]3CC[C@@]21C | – | 2.49% (inactive)
27 | O=C(O)CCCCC(=O)O | – | -11.5% (inactive)
28 | Cc1c2oc3c(C)ccc(C(=O)N[C@@H]4C(=O)N[C@H](C(C)C)C(=O)N5CCC[C@H]5C(=O)N(C)CC(=O)N(C)[C@@H](C(C)C)C(=O)O[C@@H]4C)c3nc-2c(C(=O)N[C@@H]2C(=O)N[C@H](C(C)C)C(=O)N3CCC[C@H]3C(=O)N(C)CC(=O)N(C)[C@@H](C(C)C)C(=O)O[C@@H]2C)c(N)c1=O (I: T[dV]P[Sar][NMeV] / II: T[dV]P[Sar][NMeV]; ester I:1-I:C, II:1-II:C; linker I:N-II:N via Actinocin(9to1)) | 50.1 nM (active) | –
29 | CC(O)C(=O)O (stereo not drawn) | – | -7.55% (inactive)
30 | COc1cccc2c1C(=O)c1c(O)c3c(c(O)c1C2=O)C[C@@](O)(C(=O)CO)C[C@@H]3O[C@H]1C[C@H](N)[C@H](O)[C@H](C)O1 | 6310 nM (active) | –
31 | C[C@]12CC[C@@H]3c4ccc(O)cc4CC[C@H]3[C@@H]1CC[C@@H]2O | – | 27.8% (inactive)

tested on: not listed separately; experiment: MultiTox-Fluor Cytotoxicity Assay - LYMP1-003 - Live Cells (AID 962); details: LYMP1-003 lymphoblastoid cells, MultiTox-Fluor live-cell protease fluorescence; series mostly up to 92.2 µM; activity change, negative = fewer live cells: at the top concentration;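 also: cells exposed to compound for 16 hours at 37 °C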; also: potency is read from the fitted curve at half-maximal effect;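 as to activity change, negative = fewer live cells: 0% = DMSO only and full loss = 92 µM tetraoctylammonium bromide; cytotoxic hits lower the live-cell protease signal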
Method in brief: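 LYMP1-003 lymphoblastoid cells, 2500/well in complete medium, treated 16 h at 37 C; live-cell protease cleavage of GF-AFC read by fluorescence (Ex/Em 405/510) after 60 min reagent; AC50 from Hill fits of concentration-response.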

Row | SMILES | Potency | activity change, negative = fewer live cells
32 | COc1cccc2c1C(=O)c1c(O)c3c(c(O)c1C2=O)C[C@@](O)(C(C)=O)C[C@@H]3O[C@H]1C[C@H](N)[C@H](O)[C@H](C)O1 | 501 nM (active) | –
33 | CC(=O)O[C@]1(C(C)=O)CC[C@H]2[C@@H]3C[C@H](C)C4=CC(=O)CC[C@]4(C)[C@H]3CC[C@@]21C | – | -7.2% (inactive)
34 | O=C(O)CCCCC(=O)O | – | -4.91% (inactive)
35 | CC(O)C(=O)O (stereo not drawn) | – | -4.29% (inactive)
36 | COc1cccc2c1C(=O)c1c(O)c3c(c(O)c1C2=O)C[C@@](O)(C(=O)CO)C[C@@H]3O[C@H]1C[C@H](N)[C@H](O)[C@H](C)O1 | 794 nM (active) | –
37 | Oc1ccc(Cl)cc1Sc1cc(Cl)ccc1O | – | -35.7% (inactive)
38 | C[C@]12CC[C@@H]3c4ccc(O)cc4CC[C@H]3[C@@H]1CC[C@@H]2O | – | -3.88% (inactive)
